Bioassay records from PubChem BioAssay.
An excerpt weighted towards active compounds, which were near 5.5% of everything screened.
MBNL1-CUG inh – blocks human MBNL1 binding to CUG repeat RNA; Potency, µM (doses to about 57.5 µM), for inactives: top-dose activity change, negative = inhibition, most hits filed as inhibitors; Q9NR56; TR-FRET MBNL1-His/biotin-(CUG)12 binding, 665/545 ratio; actives 0.036% (n = 280,000); active = well fitted inhibition curve with a large enough effect in the signal ratio, with a control signal flat, not every such curve was filed as active; inconclusive = small, poorly fitted or top-dose-only effect, or effect the other way, or a change in a side signal; inactive = no such curve, though single readings can be large or run the other way; the % refers to the signal ratio; note: potency is the fitted concentration of half-maximal effect; % is set by controls: 0 for no effect and ±100 for the full control effect
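His-tagged MBNL1 binding to biotinylated (CUG)12 RNA was measured by TR-FRET using terbium anti-His antibody (0.055 ng/ul final) and streptavidin-XL665 (5 nM final). Compounds were titrated 92 nM to 58 uM; 60 min at room temperature.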
Six1-Eya2 blk – inhibitors of human Six1/Eya2 interaction. actives 0.56% (n = 360,000). Q15475+O00167. AlphaScreen GST-Six1/His-Eya2 binding, biochemical; stronger effect = lower value. activity change, % (concentration not given with the values); in the data active = activity change below about -65%; inconclusive = mostly about -30% to -63%; note: % is set by controls: 0 for no effect and ±100 for the full control effect
Target sequence (O00167 whole entry, looked up): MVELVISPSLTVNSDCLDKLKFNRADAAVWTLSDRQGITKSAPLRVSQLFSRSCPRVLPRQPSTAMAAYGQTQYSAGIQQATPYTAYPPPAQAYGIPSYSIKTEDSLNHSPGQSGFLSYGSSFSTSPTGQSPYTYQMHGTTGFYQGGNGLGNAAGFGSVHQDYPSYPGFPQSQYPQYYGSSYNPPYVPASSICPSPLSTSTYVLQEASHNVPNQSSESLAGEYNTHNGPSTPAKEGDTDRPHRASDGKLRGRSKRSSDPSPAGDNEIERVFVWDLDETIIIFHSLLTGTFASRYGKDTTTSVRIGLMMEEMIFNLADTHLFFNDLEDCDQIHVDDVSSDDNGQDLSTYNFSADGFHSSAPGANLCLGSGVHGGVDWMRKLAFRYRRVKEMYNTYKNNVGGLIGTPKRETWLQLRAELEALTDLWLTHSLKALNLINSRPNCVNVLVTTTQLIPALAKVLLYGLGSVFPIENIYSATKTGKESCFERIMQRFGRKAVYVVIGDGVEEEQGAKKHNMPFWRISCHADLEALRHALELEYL
Target sequence (Q15475 whole entry, looked up): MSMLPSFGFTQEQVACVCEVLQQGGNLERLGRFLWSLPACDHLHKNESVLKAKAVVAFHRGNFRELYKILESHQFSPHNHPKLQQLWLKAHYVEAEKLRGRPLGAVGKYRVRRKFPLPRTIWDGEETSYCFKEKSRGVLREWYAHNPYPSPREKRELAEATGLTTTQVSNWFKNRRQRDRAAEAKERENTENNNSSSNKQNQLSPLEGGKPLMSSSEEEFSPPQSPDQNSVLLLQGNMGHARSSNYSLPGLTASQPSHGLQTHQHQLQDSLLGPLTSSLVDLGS
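Six1/Eya2 binding was read as AlphaScreen signal after compounds were pinned into GST-Six1 plus His-tagged Eya2 (5X stock 250/500 nM) in pH 8.0 Tris/NaCl/TCEP buffer, beads added, then incubated 1 h, 37 C, dark.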
RORg inh – inhibitors of mouse ROR gamma transcriptional activity. actives 5.4% (n = 310,000). P51450. Potency, µM (top dose mostly 53.6 µM), without a hit: at the top dose activity change, negative = inhibition, usual class: inhibitors. AID 2551. Drosophila S2 Gal4-RORgamma UAS-luciferase reporter, 20 h; note: potency is the fitted concentration of half-maximal effect; % is set by controls: 0 for no effect and ±100 for the full control effect; nearly all actives have a fitted effect of over 60% in size
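Schneider cells (Drosophila), stable Gal4 DBD–ROR gamma + UAS-luc; 1 hr cmpd preincubation; Cu2+ induction 700 uM final; 20 hr ambient; luminescence.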
CtBP-E1A inh – blocks the CtBP interaction with E1A. AlphaScreen GST-E1A/His-CtBP binding, 1536-well; stronger effect = lower value. activity change, % (concentration not given with the values). actives 0.49% (n = 340,000). AID 651724; in the data active = activity change below about -65%; inconclusive = mostly about -30% to -63%; note: % is set by controls: 0 for no effect and ±100 for the full control effect
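GST-E1A and His-tagged CtBP (125 nM each as 5X stock) were preincubated with pin-transferred compound for 2 h at 37 °C in the dark, then glutathione donor and nickel acceptor beads were added for 1 h before AlphaScreen reading.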
CBFb-RUNX1 inh – blocks binding between human CBF-beta and RUNX1; AlphaScreen CBFb-His/RUNX1-biotin binding, biochemical; Potency, µM (series often up to 59.8 µM), without a hit: at the highest dose activity, negative = inhibition, actives largely listed as inhibitors; 230,000 tested, under 10 active; AID 1477; note: % of control where 0% means no effect
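Room-temperature protein-protein interaction test with 30 nM each of His-tagged CBF-beta and biotinylated RUNX1, 15 min with compound, then 90 min with nickel plus streptavidin beads. Signal read in AlphaScreen mode.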
Gal4-VP16 FLuc – Gal4-VP16 reporter inhibition counter-screen; Drosophila S2 Gal4-VP16 UAS-luciferase, luminescence, 20 h; Potency, µM (top dose mostly 53.6 µM), inactives show top-dose activity, negative = inhibition, most hits filed as inhibitors; actives 3.5% (n = 310,000); AID 2546;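 note: Gal4-VP16 expression switched on by copper sulfate through the metallothionein promoter; potency is the fitted concentration of half-maximal effect; % is set by controls: 0 for no effect and ±100 for the full control effect; nearly all actives have a fitted effect of over 50% in size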
An asterisk follows results filed as active; ? = inconclusive; / = not tested or not shown; ! = not active in a repeat; [ ] = another dose, or the depositor's remark. Unless noted, calls come from the whole dose curve; as a rule, active = well fitted curve in the direction sought with a large enough effect; inconclusive = small, poorly fitted or top-dose-only effect, or another doubt; inactive = no such curve, though single readings can be large; an effect the other way counts as inactive or inconclusive.

SMILES	MBNL1-CUG inh	Six1-Eya2 blk	RORg inh	CtBP-E1A inh	CBFb-RUNX1 inh	Gal4-VP16 FLuc
Cc1onc(-c2c(Cl)cccc2Cl)c1C(=O)N/N=C(\N)COc1ccc(Cl)cc1	-2%	-12	0.45µM*	-12	-5%	0.5µM*
c1ccc(-c2nc3ccccn3c2NC2CCCC2)nc1	12%	?	7%	-67*	-2%	0%
CC(C)(C)c1ccc(C(=O)NC(=S)Nc2ccc(N3CCOCC3)cc2)cc1	8%	18	4.5µM*	0	-2%	7.1µM*
O=C(COc1ccc(Cl)cc1)Nc1ccc(C(=O)O)cc1NC(=O)COc1ccc(Cl)cc1	0%	2	0%	0	/	-1%
CS(=O)(=O)c1ccc(-c2csc(C(O)c3cccc(Cl)c3)n2)cc1 (centres undefined)	/	-7	/	4	/	/
C=CCNC(=O)c1ccc2c3n(nc2c1)-c1ccc(Cl)cc1CO3	/	-13	/	-5	/	/
COc1ccc(NC(=S)N2CCN(C)CC2)cc1	/	4	/	0	/	/
COc1ccc2nc3c(c(-c4ccccc4)c2c1)CCC3	28%	1	11µM*	1	-3%[2.36 µM]	18µM*!
Cc1cc(/C=N/NC(=O)C(O)(c2ccccc2)c2ccccc2)c(C)n1-c1cccc(C(=O)O)c1	/	-18	-9%	/	3%	6%
O=C(N/N=C/c1sc(N2CCOCC2)nc1-c1ccccc1)c1cccc(S(=O)(=O)N2CCCC2)c1	8%	3	?	-26	-6%	-14%
O=C(O)c1c2c(nc3ccc(S(=O)(=O)N4CCC(C(=O)NCc5ccccc5Cl)CC4)cc13)CCCC2	24%	?	-2%	?	/	-3%
C[C@@H]1CN([C@@H](C)CO)C(=O)CCCn2nncc2CO[C@@H]1CN(C)S(=O)(=O)c1ccccc1F	/	4	/	0	/	/
O=C(CSc1nnc(-c2ccco2)o1)c1ccc([N+](=O)[O-])cc1	?	2	0.79µM*	/	15%	0.89µM*
COCCN(C(=S)Nc1cccc(C)c1)C(C)c1cccnc1 (centres undefined)	-1%	-2	11µM*	2	1%	-4%
O=C(N/N=C/c1coc2ccccc2c1=O)c1cccc([N+](=O)[O-])c1	?	-1	26%	/	-5%	-3%
Cc1cc(C)nc(Nc2n[nH]c(-c3cccc4ccccc34)n2)n1	0%	-10	11µM*	/	-2%	?
COc1ccccc1Nc1nc(-c2sc(NC(=O)c3ccccc3)nc2C)cs1	47%	17	-39%	21	-12%	-1%
S=C(Nc1ccccc1)Nc1ccccc1C#Cc1ccccc1	/	/	11µM*	/	-1%	?
CCC(C)(C)n1nnnc1C(c1ccc(F)cc1)N1CCN(C(=O)c2ccco2)CC1 (centres undefined)	-2%	-1	23%	12	/	-5%
Cc1ccsc1/C=N/NS(=O)(=O)c1ccc([N+](=O)[O-])cc1	?	22	-2%	0	-6%	8%
O=C1C2C3C=CC(CNS(=O)(=O)c4ccccc4)(O3)C2C(=O)N1c1ccc(Cl)cc1 (centres undefined)	-4%	-7	-106%	7	3%	?
C/C(=N\NC(N)=S)c1ccc(Cl)s1	?	3	1.4µM*	-5	0%	5µM*
COc1ccc(C(=O)CSc2ccc(-c3ccccc3)nn2)cc1	-10%	6	42%	-11	-13%	2%
CC1(C)C2CC=C(/C=N/NC(=O)c3ccccc3O)C1C2 (centres undefined)	-2%	-1	8.9µM*	6	-5%	?
O=C(N/N=C/c1ccco1)c1ccncc1	?	7	?	4	2%	?
SMILES	MBNL1-CUG inh	Six1-Eya2 blk	RORg inh	CtBP-E1A inh	CBFb-RUNX1 inh	Gal4-VP16 FLuc
C[C@@]12CCC[C@H]1C1CC[C@H]3C[C@H](O)CC[C@]3(C)C1CC2 (some centres undefined)	/	/	/	/	3%	/
COC(=O)C1=C(C)NC(C)=C([N+](=O)[O-])[C@@H]1c1ccccc1C(F)(F)F	/	/	-2%	/	4%	3%
CC(CN(C)C)CN1c2ccccc2Sc2ccc(C(F)(F)F)cc21 (centres undefined)	/	/	11%	/	/	-7%
CC(=O)N[C@@H](c1ccccc1)[C@]1(C)C[C@H]1[C@@H](C)C(=O)Nc1ccc2ccccc2c1	/	/	0.35µM*	/	?	-3%
COc1ccc(C(=O)NC(=S)NCc2ccccc2)cc1OC	-2%	-4	3.2µM*	-1	-1%	?
CCOC(=O)C1CCN(S(=O)(=O)c2c(Cl)ccc3nonc23)CC1	?	/	2.2µM*	/	/	2.8µM*
Cc1ccc(C(=O)Nc2ncc3c(Cl)cccc3n2)cc1	?	-12	3.2µM*	-6	8%	4µM*
CCOC(=O)Cc1csc(N/N=C\c2cccc(Br)c2)n1	12%	5	10µM*	-2	-14%	?
CC(=O)N1c2ccc(Cl)cc2C2C=CCC2C1c1cccc2ccccc12 (centres undefined)	/	-20	?	6	1%	22µM*
CCn1c(C)nc2cc(C(=O)N/N=C/c3ccc(O)c(O)c3O)ccc21	?	-90*	0%	-93*	-16%	-6%[10 µM]
Cn1c2ccc(F)cc2c2nnc(SCC(=O)Nc3cccc(O)c3)nc21	?	-28	?	?	/	-16%
COc1cccc(OC)c1C(=O)NC(=O)Nc1c(C)cccc1C	-8%	2	3%	4	/	0%
C[C@@H]1CN([C@@H](C)CO)C(=O)c2cc(C#Cc3cccc(F)c3)cnc2O[C@@H]1CN(C)CC1CCOCC1	/	4	/	3	/	/
Cn1c2ccccc2c2nnc(SCC(=O)Nc3cccc(C(=O)O)c3)nc21	?	-67*	28%	?	/	0%
Cc1cccc(NC(=S)N2CCC(c3nc4ccccc4o3)CC2)c1	-8%	-11	7.1µM*	3	-2%	8%[10 µM]
Cc1ccccc1C(=O)N/N=C1/SCC(=O)N1Cc1ccccc1	5%	2	-21%	1	2%	2%
CCNC(=S)NS(=O)(=O)c1ccc(CC)cc1	-3%	1	13µM*	-7	-3%	?
CC1=NN(C(=O)c2ccc(C)o2)C(O)(c2ccccc2)C1 (centres undefined)	/	1	3.2µM*	-2	3%	6.3µM*
COc1c(O)cccc1/C=N/NC(=O)Cn1ccnc1C	15%	-93*	?	/	-23%	-24%
CCOc1ccccc1/C=N/NC(=O)c1c(C)nc2ccc(Br)cn12	-3%	-2	-25%	-1	/	-4%
Cc1cccc(/C=C2/S/C(=N/N=C3\CC4CCC3(C)C4(C)C)NC2=O)c1 (centres undefined)	3%	-8	8.9µM*	-8	-4%	?
Cc1nnnn1/C(=C\c1ccccc1)C(=O)OCC(=O)NC1CCCCC1	/	8	/	8	/	/
CCc1ccc2c(c1)C1(NN=C(c3cccc4ccccc34)S1)C(=O)N2 (centres undefined)	37%	/	2.8µM*	/	?	2.8µM*
